Screens (PubChem)
An excerpt weighted towards active compounds, which were near 1.5% of everything screened.
GASC-1 inh – human JMJD2C demethylase inhibition; inhibition, % at 2.35 µM; GST-JMJD2C(1-420) H3K9me3 demethylation, DELFIA europium; Q9H3R0; 330,000 tested, 0.069% active;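 active = more than half of a compound's replicate wells show inhibition beyond 50%, single wells judged on their own value; inconclusive = some, but no more than half, of replicates pass 50% inhibition; inactive = no replicate passes 50% inhibition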;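 also: signal counts dimethyl H3K9 product captured on neutravidin plate; 0% = median of DMSO wells and 100% = 0.3 times that DMSO median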
Target sequence (Q9H3R0 1-420 limits assumed): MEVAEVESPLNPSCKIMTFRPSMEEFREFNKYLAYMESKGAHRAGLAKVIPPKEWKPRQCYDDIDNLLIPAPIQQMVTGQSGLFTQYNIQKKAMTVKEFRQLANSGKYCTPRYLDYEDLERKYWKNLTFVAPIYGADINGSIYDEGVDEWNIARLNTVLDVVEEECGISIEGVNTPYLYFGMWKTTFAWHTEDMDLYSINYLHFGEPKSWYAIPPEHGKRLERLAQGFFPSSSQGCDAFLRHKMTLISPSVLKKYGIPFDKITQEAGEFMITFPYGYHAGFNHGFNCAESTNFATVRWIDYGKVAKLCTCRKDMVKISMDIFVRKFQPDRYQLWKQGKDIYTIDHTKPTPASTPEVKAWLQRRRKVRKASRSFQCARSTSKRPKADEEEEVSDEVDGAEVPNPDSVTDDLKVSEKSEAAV
Efflux pump mplx – blocks antifungal efflux pumps in multiplex yeast assay; S. cerevisiae Candida pump triplex, Nile Red efflux; inhibition, % at 10 µM; 330,000 tested, 0.44% active;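 active = plate passing quality check with inhibition over a set limit, or well fluorescence over plate mean plus 4 SD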;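 also: Nile Red retained in pooled yeast measured as flow cytometry median fluorescence; 0% = buffer negative control and 100% = Enniatin B positive control; higher means more Nile Red kept so more efflux inhibition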
PolyA inhibitor – yeast polyadenylation inhibition; S. cerevisiae SKY197-pL101 polyadenylation reporter, beta-gal luminescence; efflux-impaired pdr1/pdr3 knockout yeast; score 100 = 6 SD above DMSO; activity score, % at 12 µM; 300,000 tested, 0.02% active; AID 1875;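 active = lowest replicate activity score at least 50, where 100 means six control SD above control mean; inconclusive = lowest score under 50 but half or more replicates reach 50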;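 also: yeast exposed to compound for 9 h at 30 °C; higher score means more reporter readthrough which indicates perturbed polyadenylation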
NLRP3 yeast inh – inhibitors of NALP3 inflammasome in yeast; inhibition, % at 10 µM; 330,000 tested, 0.39% active; Yeast reconstituted NLRP3/ASC/caspase-1, beta-gal luminescence, 24 h;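 active = inhibition of 50% or more; inactive = inhibition below 50%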;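 also: plate controls were induced DMSO wells for no effect and uninduced yeast grown without galactose for full effect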
HDAC3 inh – inhibitors of human histone deacetylase 3; O15379; recombinant HDAC3, fluorogenic peptide/trypsin coupled, fluorescence; inhibition, % at 8.3 µM; AID 2718; 320,000 tested, 0.15% active; in the data active = inhibition above about 26%, passing the limit was not always enough; inconclusive = no clear call, values can overlap the other calls
NALP1 inh – NALP1 inhibition; S. cerevisiae NALP1/ASC/caspase-1 growth, X-gal OD620, 72 h; AID 2071; inhibition, % at 10 µM; 280,000 tested, 0.61% active; in the data active = inhibition mostly above about 24%, no sharp cut-off; inactive = mostly below about 32%
Yeast cmpd fluor – compound fluorescence in yeast efflux pump counter-screen | shares compounds with Efflux pump mplx | S. cerevisiae AD/pABC3, flow cytometry | fluorescence ratio to DMSO, % at 10 µM | 1,700 tested, 4% active | AID 588517;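 active = fluorescence ratio to DMSO above its plate's cutoff, the plate mean ratio plus 5 SD, cut at about 210% in these data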;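 also: unstained yeast with no Nile Red so the signal is compound autofluorescence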
Mdr1 pump inh – Candida Mdr1 efflux pump inhibition. shares compounds with Efflux pump mplx. S. cerevisiae AD/CaMDR1, Nile Red efflux, flow cytometry. inhibition, % at 10 µM. 1,700 tested, 1% active. AID 588518; in the data active = inhibition above about 26%;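 also: 0% = DMSO vehicle and 100% = reference inhibitor; higher means more Nile Red retained so more efflux inhibition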
CaCdr2 efflux inh – inhibitors of Candida albicans Cdr2 efflux pump. 1,700 tested, 4% active. shares compounds with Efflux pump mplx. AID 588520. S. cerevisiae AD/CaCDR2, Nile Red retention, flow cytometry. Nile Red retention ratio vs DMSO, % at 10 µM; in the data active = Nile Red retention ratio vs DMSO above about 190%;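 also: higher ratio means more blocking of Cdr2 efflux of the dye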
CaCdr1 efflux inh – blocks the Candida albicans Cdr1 efflux pump in yeast; shares compounds with Efflux pump mplx; S. cerevisiae AD/CaCDR1, Nile Red efflux, flow cytometry; inhibition, % at 10 µM; 1,700 tested, 1% active;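 active = inhibition above the screen-wide mean plus twice its standard deviation, cut at about 32% in these data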
The depositor's hits bear a star; ? = inconclusive; / = no result given.

SMILES	GASC-1 inh	Efflux pump mplx	PolyA inhibitor	NLRP3 yeast inh	HDAC3 inh	NALP1 inh	Yeast cmpd fluor	Mdr1 pump inh	CaCdr2 efflux inh	CaCdr1 efflux inh
CCN(C(=O)Cn1nc(C)c([N+](=O)[O-])c1C)c1c(N)n(Cc2ccccc2)c(=O)[nH]c1=O	-30.3	0.1	30.6	9.0	-14.6	/	/	/	/	/
CC(C)(C)OC(=O)C[C@H]1C/C=C\C[C@H](CC(=O)N(CCO)Cc2ccccc2)C(=O)N[C@H](C(C)(C)C)COC1=O	8.6	-0.2	/	16.2	8.8	/	/	/	/	/
COc1ccc(-c2csc(NC(=O)CSCc3c(C)noc3C)n2)c(OC)c1	1.2	0.2	1.3	22.8	11.3	/	/	/	/	/
Cc1ccc2ncccc2c1	-5.2	0.3	/	11.7	-4.4	/	/	/	/	/
Cc1ccc(C(C)C)cc1OCC(=O)Nc1nnc(C2CC2)s1	2.3	0.0	/	15.9	3.8	/	101.1	-0.2	106.3	0.2
O=C(NNC(=O)c1cccs1)c1ccc(S(=O)(=O)N2CCCCC2)cc1	-13.8	11.4*	-15.0	10.8	-2.6	17.9	98.2	-0.1	95.6	-0.1
Cc1c(C(=O)Nc2ccc3nc(N4CCOCC4)sc3c2)oc2ccccc12	-1.2	0.8*	/	31.0	14.3	/	109.0	-0.1	110.3	0.1
COc1cc(/C=C2/CC/C(=C/c3ccc(O)c(OC)c3)C2=O)ccc1O	-4.2	0.5*	61.4*	1.0	3.3	/	115.9	0.0	99.7	0.0
O=Cc1cccc(Oc2ccc([N+](=O)[O-])cc2[N+](=O)[O-])c1	-10.8	0.7*	0.8	21.2	0.2	9.6	100.3	-0.3	100.7	0.0
CSCCC(NC(=O)c1ccco1)C(=O)NC1CCCCCC1 (centres undefined)	-0.1	0.0	5.7	7.4	3.4	/	/	/	/	/
Cc1cc(Br)ccc1NC(=O)CN(C)Cc1cccs1	-5.6	-0.1	-10.5	11.5	-2.5	-0.3	/	/	/	/
Nc1nonc1-n1nnc(C(=O)N/N=C/c2ccccc2Cl)c1COc1ccc(F)cc1	-8.0	0.0	-14.4	17.5	8.1	/	75.8	0.0	93.2	-0.4
COc1ccc(/C=C2\SC(=Nc3ccccc3OC)NC2=O)cc1	16.5	0.4	-39.2	18.8	-9.1	2.2	/	/	/	/
O=C(COc1ccc(Br)cc1)Nc1nnc(C2CC2)s1	/	-0.1	/	25.2	2.0	/	116.4	-0.1	93.0	0.1
CC(=O)c1cc(F)c(N2CCCC2)cc1C	0.9	-0.1	-20.8	44.5	0.0	33.1	/	/	/	/
Cc1ccc(NC(=O)Cn2cc(C=O)c3ccccc32)cc1	-0.8	0.1	-17.4	11.9	-0.8	13.7	/	/	/	/
NC1=NC[C@H](Cc2ccc(O)cc2)N1CCc1cc(C(F)(F)F)cc(C(F)(F)F)c1	14.0	-0.1	-15.7	8.1	-5.5	/	104.6	0.1	99.7	-0.2
Oc1ccc2c(c1)c1c3n2CCNC3CCC1 (centres undefined)	-0.2	0.3	0.2	14.3	2.3	13.4	/	/	/	/
CN(C)Cc1c(O)ccc2c1O/C(=C\C=C\c1ccccc1)C2=O	3.2	0.6*	-0.2	8.5	1.6	44.1*	83.3	0.1	103.8	-0.4
CC1=C(C(=O)Nc2cccc(C(=O)N3CCC(C(N)=O)CC3)c2)SCCO1	-3.8	0.0	-20.2	-1.1	7.9	-16.8	/	/	/	/
O=c1[nH]c(-c2ccccc2)nn1-c1ccc(Br)cc1Br	2.7	0.0	-6.8	7.6	-4.9	-2.3	/	/	/	/
CCCCN1C(=O)C(=O)N(c2ccccc2)C1=S	-0.8	6.5*	-8.4	14.9	-1.8	10.2	107.2	-0.1	91.9	0.1
CCOc1ccc(C(=O)NCc2ccco2)cc1	-11.9	1.2*	6.7	7.6	2.6	10.6	104.6	0.0	108.0	-0.1
C=CCNc1nnc(Cc2ccc(C(C)C)cc2)c(=O)[nH]1	-4.0	0.0	17.2	-2.2	7.3	18.5	/	/	/	/
O=C(C1=C[C@@H](c2coc3ccccc3c2=O)C[C@@H](OCc2ccc(CO)cc2)O1)N1CCN(Cc2ccc3c(c2)OCO3)CC1	153.1	0.0	3.8	9.7	4.8	15.7	/	/	/	/
SMILES	GASC-1 inh	Efflux pump mplx	PolyA inhibitor	NLRP3 yeast inh	HDAC3 inh	NALP1 inh	Yeast cmpd fluor	Mdr1 pump inh	CaCdr2 efflux inh	CaCdr1 efflux inh
N#Cc1ccccc1NC(=O)c1ccc2c(c1)OCCO2	-3.5	0.0	-11.6	11.3	6.6	3.5	/	/	/	/
COc1ccc(CNC(=O)C(=O)NCC2OCCN2S(=O)(=O)c2ccc(OC)cc2)cc1 (centres undefined)	0.7	-1.0	2.1	3.8	-5.6	3.3	101.1	-0.1	98.1	-0.1
Cc1cccc(NC(=S)NCc2cccn2C)c1	3.1	-0.2	-20.0	6.6	-7.2	-13.0	/	/	/	/
Cc1nc(NC(=S)NC(=O)c2ccco2)sc1C(=O)N(C)C	8.0	5.7*	-2.9	16.6	-4.6	16.3	79.0	0.3	99.6	-0.4
CCOC(=O)Cc1csc(NC(=O)CSc2cc(Cl)ccc2Cl)n1	-20.1	0.0	19.2	-49.2	1.6	-0.2	/	/	/	/
O=[N+]([O-])c1ccc(Nc2ccccc2)nc1	-2.0	30.2*	-17.7	7.1	-1.3	19.4	96.2	-0.1	107.2	-0.1
O=C(OCc1nnc(-c2cccs2)o1)C1=NN(c2ccccc2)C(=O)CC1	-0.9	-0.3	/	6.6	0.2	/	/	/	/	/
C=CCn1c(SCc2ccc(C(=O)OC)cc2)nnc1-c1sc(N)nc1C	-1.3	15.2*	7.0	4.1	4.5	11.2	105.8	-0.3	100.7	-0.1
CCCCCCCCCC[N+](C)(C)CC/C=C1/c2ccccc2Sc2ccc(Cl)cc21	9.1	1.8*	9.6	2.1	34.6*	23.1	98.2	0.0	116.4	0.0
CCc1c(C)c2ccc(OCC(=O)NCC3CCC(C(=O)O)CC3)c(C)c2oc1=O (centres undefined)	0.6	-0.1	18.8	15.7	-22.9	3.2	/	/	/	/
CS(=O)(=O)Nc1ccc(C(=O)Nc2ccc3c(c2)OCCO3)cc1	1.3	9.0*	-5.9	13.8	-2.9	-4.8	105.7	0.0	110.2	5.4
COCCNC(=O)CN1C(=O)NC(c2ccccc2)(c2ccccc2)C1=O	7.2	0.1	4.5	16.5	-3.5	10.7	/	/	/	/
O=C(NNc1cc(N2CCCC2)nc(N2CCCC2)n1)c1ccc([N+](=O)[O-])cc1	-34.5	0.7*	-19.0	26.0	0.4	-24.1	116.4	0.6	116.2	0.3
